Results published in PubChem BioAssay.
Calls of active or inactive are those of the source.

Legend:
[1] = A549 cell viability effects, profiling panel, calcein-AM fluorescence, 48 h, basal (AID 1162); details: higher = more signal
[2] = adipocyte viability effects, profiling panel, cell-based, 3T3-L1 adipocytes, calcein-AM fluorescence, 48 h, basal (AID 1163); details: 3T3-L1 adipocytes viability, higher = more signal
[3] = HepG2 cell viability effects, profiling panel, calcein-AM fluorescence, 48 h, basal (AID 1164); details: higher = more signal
[4] = MM1S cell viability effects, profiling panel, calcein-AM fluorescence, 48 h, basal (AID 1165); details: higher = more signal;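 also: viability of MM1S multiple myeloma cells under basal unstimulated conditions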
[5] = basal RPMI8226 viability, no added stimulus, profiling panel, cell-based, calcein-AM fluorescence, 48 h, PK04 Diversity Set (AID 1166); details: RPMI8226 myeloma viability, higher = more signal;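 also: cells grown under basal conditions without added stimulus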
[6] = basal HepG2 mitochondrial membrane potential changes, profiling panel, cell-based, JC-1 fluorescence, 24 h, 100 nL compound (AID 1167); details: higher = more signal
[7] = basal 3T3-L1 adipocyte mitochondrial potential changes, profiling panel, cell-based, JC-1 fluorescence, 3T3-L1 adipocytes, 24 h, 100 nL compound (AID 1168); details: JC-1 mitochondrial fluorescence, higher = more signal, called active from +8 up or from −8 down
[8] = basal RPMI8226 mitochondrial membrane potential changes, profiling panel, cell-based, JC-1 fluorescence, 24 h, 100 nL compound (AID 1169); details: RPMI8226 myeloma, JC-1 mitochondrial potential fluorescence, higher = more signal
[9] = basal MM1S mitochondrial membrane potential changes, profiling panel, cell-based, JC-1 fluorescence, 24 h, 100 nL compound (AID 1170); details: higher = more signal
[10] = A549 lung cancer cell viability effects, profiling panel, resazurin fluorescence, 24 h, PK04 Diversity Set (AID 1171); details: higher = more signal, called active from +8 up or from −8 down
Also: test concentration not given here.

SMILES | z-score [1] | z-score [2] | z-score [3] | z-score [4] | z-score [5] | z-score [6] | z-score [7] | z-score [8] | z-score [9] | z-score [10]
C=C1C(=O)C=C2CN(C(=O)c3ccccc3)[C@@](Cc3ccc(OC)cc3)(C(=O)OC)[C@@H]12 | -1.92 | -0.033 | -1.62 | -1.73 | -4.68 | 0.971 | -1.02 (inactive) | -0.908 | -1.74 | -0.701 (inactive)
CC(=O)NCCCC[C@@H]1NC(=O)[C@H]2C[C@@H](C(=O)NCCCCCCNC(=O)CS)[C@@H](c3cccc(OCCO)c3)N2C1=O | -0.769 | 0.251 | -0.644 | -0.504 | 0.236 | -1.4 | -0.306 (inactive) | 0.186 | -0.0983 | -0.131 (inactive)
CN(C)CCCNC(=O)[C@@]1(C)c2ccccc2C(=O)N(Cc2ccc(OC(F)(F)F)cc2)[C@H]1c1ccc(CO)cc1 | 0.173 | 0.886 | -0.261 | -0.0385 | 0.513 | 1.88 | -0.422 (inactive) | -0.136 | 0.197 | 0.074 (inactive)
C=C(COC)/C(=C/C[C@@H](OC(C)=O)c1ccccc1OCCO)c1cnc2ccccc2c1 | 0.106 | 1.5 | -0.268 | -2.48 | -1.14 | 0.23 | -0.433 (inactive) | 0.328 | 1.4 | -1.69 (inactive)
O=C(NC1CC1)[C@@H]1c2ccccc2C(=O)N(Cc2ccc(OC(F)(F)F)cc2)[C@H]1c1ccc(CO)cc1 | 1.1 | 0.707 | -0.591 | 0.0839 | -0.0348 | 2.35 | 0.379 (inactive) | -0.261 | 0.825 | 1.03 (inactive)
CCCN1C(=O)[C@]2(CCC(=O)OC(C)(C)C)N=C(c3ccc(OCCCO)cc3)O[C@@H]2c2ccccc21 | -1.19 | 0.92 | -1.49 | -3.41 | -4.37 | 1.01 | 2.01 (inactive) | -1.32 | -1.54 | -0.965 (inactive)
CN(C)C(=O)[C@@]1(Cc2ccccc2CN=[N+]=[N-])COC(c2ccc(OCCCO)cc2)=N1 | -0.113 | 0.442 | 0.0407 | -3.51 | -2.76 | 1.21 | 1.1 (inactive) | -1.08 | -1.65 | 0.0714 (inactive)
C=CCOC(=O)[C@H]1[C@@H]2C(=O)O[C@@H](c3ccccc3)[C@@H](c3ccccc3)N2[C@@H](c2ccc(OCCOC(=O)[C@@H]3C[C@@H]4C(=O)N[C@@H](CCCCNC(C)=O)C(=O)N4[C@@H]3c3cccc(OCCO)c3)cc2)[C@]12C(=O)Nc1ccccc12 | -0.389 | 0.585 | -0.567 | -0.0545 | 0.879 | 1.24 | 2.61 (inactive) | -0.615 | -0.966 | -0.165 (inactive)
C=C(CCCC)/C(=C/C[C@H](OC(=O)c1ccncc1)c1ccccc1OCCO)c1cc(C(=O)OC)ccc1OC | -0.0906 | 0.503 | -0.629 | -3.29 | -1.82 | 2.06 | -0.292 (inactive) | -0.262 | 0.732 | 0.613 (inactive)
C=CCN1Cc2ccccc2[C@H]2OC(c3ccc(OCCCO)cc3)=N[C@@]2(CCS(=O)(=O)c2ccccc2)C1=O | 0.0622 | 0.413 | -0.37 | -1.56 | -0.209 | -0.971 | -0.509 (inactive) | -0.798 | -0.0644 | 0.0687 (inactive)
COC(=O)C(CC#Cc1ccc2c(c1)[C@]1(C(=O)N2)[C@H](C(=O)NC[C@H](O)c2ccccc2)[C@H]2C(=O)O[C@H](c3ccccc3)[C@H](c3ccccc3)N2[C@@H]1c1ccccc1OCCO)C(=O)OC | -0.101 | 1.14 | -0.272 | -3.29 | -4.57 | -0.0353 | 1.82 (inactive) | -1.16 | -2.1 | 0.422 (inactive)
O=C1O[C@H](c2ccccc2)[C@H](c2ccccc2)N2[C@H]1[C@@H](C(=O)N1CCN(c3ncccn3)CC1)[C@]1(C(=O)Nc3ccc(C#CCCO)cc31)[C@H]2c1ccc(O)cc1 | 0.356 | 0.255 | 0.775 | -0.0982 | -0.26 | -0.19 | -0.501 (inactive) | -0.443 | -0.0233 | 1.59 (inactive)
[N-]=[N+]=Nc1ccccc1[C@@H]1OC(c2ccc(OCCCO)cc2)=N[C@]1(Cc1ccccc1)C(=O)NCCN1CCOCC1 | -0.975 | 1.29 | -0.876 | -2.37 | -4.18 | 0.153 | -0.0447 (inactive) | -1.26 | -0.469 | -0.908 (inactive)
O=C1[C@H]2C=C(I)[C@H](C[C@@H]2OCCCCCCO)[C@@]12CO2 | 0.249 | -0.0741 | -0.394 | -1.22 | -0.273 | -1.58 | 0.0285 (inactive) | -0.264 | -0.571 | 0.339 (inactive)
Cc1ccc(S[C@]2(C(=O)NCCCN(C)C)CC(=O)N(C3Cc4ccccc4C3)[C@@H]2c2ccc(CO)cc2I)cc1 | 0.691 | -0.749 | -0.563 | -2.64 | -2.5 | -0.188 | -1.28 (inactive) | -0.201 | -1.09 | 0.471 (inactive)
COC(=O)[C@@]1(Cc2ccc(OC)cc2)[C@H]2c3cc(C(=O)N4CCCC4)n(Cc4ccc(C(F)(F)F)nc4)c3C[C@H]2CN1C(=O)c1ccccc1 | -1.3 | 0.202 | 0.0749 | -1.03 | -1.33 | 0.952 | -1.59 (inactive) | -0.779 | -1.69 | -0.266 (inactive)
C[N+](C)(C)CCCCNC(=O)[C@H]1C[C@H]2C(=O)N[C@@H](Cc3ccccc3)C(=O)N2[C@H]1c1cccc(OCCO)c1 | -0.52 | -0.878 | -0.097 | 0.135 | -0.748 | -0.559 | -0.318 (inactive) | 0.0888 | -0.4 | -0.967 (inactive)
O=C1O[C@H](Cc2ccccc2)[C@@H]2[C@H]3C=CCCC=C3CN2[C@H]1Cc1ccc(O)cc1 | 0.405 | -0.276 | 0.146 | -3.14 | -0.148 | -2.65 | -0.639 (inactive) | -1.05 | -1.69 | 0.745 (inactive)
O=C1N(CCS(=O)(=O)c2ccccc2)c2ccccc2C[C@]12N=C(c1ccc(OCCCO)cc1)O[C@@H]2c1ccccc1 | -0.982 | 0.0009 | 0.207 | -0.967 | -2.48 | -0.484 | 1.07 (inactive) | -0.687 | -0.242 | -1.37 (inactive)
CCCC[C@H]1C[C@@H]1[C@@H]1N(C(C)=O)[C@H](c2cccc(OC)c2)CC12CC2 | -1.54 | -0.134 | -0.793 | -0.762 | -0.778 | -1.07 | 0.546 (inactive) | -0.172 | -0.643 | 2.94 (inactive)
O=C1C[C@@](C(=O)NCc2ccccc2)(c2ccc([N+](=O)[O-])cc2)[C@@H](c2ccc(CO)cc2)N1C1CCCCC1 | 0.691 | 1.34 | 2.22 | 0.406 | 0.956 | 2.33 | 1.58 (inactive) | -0.343 | 0.242 | -0.685 (inactive)
CCCCN1CC=CC23O[C@@H]4/C=C\CCCOC(=O)C4[C@H]2C(=O)N(C(CO)C(C)C)[C@@H]3C1=O (stereo not given in full) | 0.374 | 0.265 | -0.0249 | 0.201 | 0.463 | -0.945 | -0.525 (inactive) | -0.4 | -0.608 | -0.61 (inactive)
NCCCCCCNC(=O)[C@@H]1C[C@@H]2C(=O)N3CCC[C@H]3C(=O)N2[C@@H]1c1cccc(OCCO)c1 | 0.108 | 1.18 | -0.12 | 0.597 | 0.313 | 0.127 | 0.391 (inactive) | -0.675 | 0.468 | 0.999 (inactive)
O=C1[C@H]2C=C(I)[C@H](C[C@@H]2c2ccccc2)[C@@]12CO2 | -1.3 | -0.417 | -0.382 | -3.18 | -3 | -1.74 | 0.789 (inactive) | -1.2 | -1.32 | -0.122 (inactive)
CN1C(=O)C2C(C1=O)C1C=C(c3ccc(CO)cc3)C2C(C2CC2)N1C (stereo not given) | 0.632 | 1.29 | -0.799 | 0.535 | -0.594 | 0.399 | -0.768 (inactive) | 0.178 | -0.0509 | -0.694 (inactive)
N#Cc1ccc(-c2cccc(=O)o2)cc1 | -0.719 | -1.13 | 0.37 | -0.0271 | -0.394 | -0.875 | 0.492 (inactive) | 0.0366 | -0.548 | -0.0498 (inactive)
CN(C)CCCC[C@@H]1NC(=O)[C@H]2C[C@@H](C(=O)O)[C@@H](c3ccc(O)cc3)N2C1=O | 0.151 | 1.73 | 0.326 | -1.24 | -0.817 | -0.0533 | 0.419 (inactive) | -0.693 | 0.38 | -0.569 (inactive)
CCCCC(=C=CC[C@H](O)c1ccc(CO)o1)CCO | -0.231 | -0.652 | 0.115 | -0.562 | -0.0295 | -0.787 | -0.848 (inactive) | -0.0527 | -0.534 | -0.598 (inactive)
CN1C(=O)C2C=CC(C(O)c3ccc(-c4ccccc4)s3)N(NC(=O)OC(C)(C)C)C2C1=O (stereo not given) | -0.823 | -1.6 | -0.68 | 0.244 | -0.906 | -1.73 | -0.339 (inactive) | -0.0635 | 0.856 | 0.117 (inactive)
CC(C)=C1C(=O)C(c2ccccc2)=C2CN3C(=O)N(CCc4ccccc4)C(=O)[C@]3(C)[C@H]21 | 0.559 | -0.342 | 0.302 | -2.06 | -3.46 | 1.87 | -1.43 (inactive) | -0.879 | -1.66 | -0.337 (inactive)
